Compound activity deposited in PubChem BioAssay by University of Kansas High Throughput Screening Laboratory.
Pf apPOL block: Pf-apPOL DNA polymerase inhibition. Recombinant Pf-apPOL, molecular beacon fluorescence, 1.5 h. inhibition, % at 10 µM. actives 0.25% (n = 210,000). AID 1794808
mHTT CaM bind: inhibitors of human mutant huntingtin-calmodulin interaction. inhibition, % at 15 µM. AlphaScreen His-mHTT/GST-CaM binding, luminescence. actives 3.6% (n = 190,000);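 also: 0% = both proteins with DMSO and 100% = one protein alone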
Starred values were filed as active, the others as inactive; / = not tested or not shown; + = active, no number. This is a sample that favours compounds with a hit; in the whole collection about 3.6% have one here. Rule as the data show it: active = inhibition above about 50%; inactive = the rest.

SMILES | Pf apPOL block | mHTT CaM bind
COc1cc(C2=NOC(C(=O)Nc3cc(C)ccc3O)C2)cc(OC)c1OC (stereo not given) | 6 | 28
NC(=O)c1nn2c(C(F)(F)F)cc(-c3ccc(Cl)cc3)nc2c1Cl | 1 | 0
COc1ccccc1NC(=O)c1c(NCc2sccc2C)sc2c1CCC2 | -20 | 56*
CCCn1cc(S(=O)(=O)Nc2cccc(C)c2)c2cccnc21 | 1 | -1
COc1ccc(OC)c(NC(=O)N2CC3CCCN3c3ccccc32)c1 (stereo not given) | 1 | 83*
CC(C)(C)CC(C)(C)c1ccc(OCC(O)CN2CCCC2)cc1 (stereo not given) | -6 | 100*
Cc1ccc(NC(NC(=O)c2cccc([N+](=O)[O-])c2)C(Cl)(Cl)Cl)c(C)c1 (stereo not given) | -2 | 62*
Cc1ccc(-c2nn(C)c(=O)c3ccccc23)cc1S(=O)(=O)NCCCO | 95* | 0
CSc1ccc(OC(=O)Nc2ccccc2)cc1 | -18 | /
CSc1cccc(NC(=O)CN(C)S(=O)(=O)c2ccc(Cl)cc2)c1 | 0 | 3
CCCC1N=C(c2cccc(OC)c2)CC(c2ccccc2O)N1 (stereo not given) | -5 | 45
COc1cc(C2C3=C(CCCC3=O)Nc3nc(-c4ccc(O)cc4)nn32)cc(OC)c1OC (stereo not given) | -2 | 12
Cc1ccc2[nH]cc(CCN3CC(C(=O)Nc4cc(Cl)ccc4C)CC3=O)c2c1 (stereo not given) | -4 | 49
O=C(NC1CCCc2ccccc21)C1CCN(Cc2c[nH]c3ccccc23)CC1 (stereo not given) | -2 | 70*
Cc1ccccc1NC(=O)Cn1nc2c(cc1=O)CCCC2 | 0 | 2
O=C1NC(=O)C(=Cc2cccn2-c2ccc(Cl)cc2)C(=O)N1 | 37 | 66*
CC(NC(=O)C(=O)NCC1CCCO1)c1ccccc1 (stereo not given) | -10 | -12
COc1cc(C2CC(=O)Nc3n[nH]c(-c4ccccc4)c32)ccc1O (stereo not given) | 1 | 54*
CC(C)CCNC(=O)c1cc2c(s1)N(C)CCC2 | 1 | 4
COc1ccccc1CN1CCc2nc(N3CCN(c4ccccc4)CC3)ncc2C1 | 2 | 24
COc1ccc(C(C#N)N2N=C(C)CC2c2ccccc2)cc1OC (stereo not given) | 5 | 5
CCc1ccc(/C=C/c2[nH]c(=O)[nH]c(=O)c2[N+](=O)[O-])cc1 | 0 | -2
OCCn1c(-c2ccc(F)cc2)csc1=Nc1ccccc1 | -6 | 43
COc1cc(OC)cc(-c2nc3n(n2)C(c2ccccc2)C2=C(CCCC2=O)N3)c1 (stereo not given) | 2 | 23
COc1c(O)ccc(C2Oc3ccccc3C3CC(c4cccs4)=NN32)c1[N+](=O)[O-] (stereo not given) | 0 | 55*
SMILES | Pf apPOL block | mHTT CaM bind
CN(C)c1ncncc1N1CCC(C(=O)N2CCC(Cc3ccccc3)CC2)CC1 | -4 | 50*
Cc1[nH]n(-c2ccccc2)c(=S)c1C=Nc1ccc([N+](=O)[O-])cc1[N+](=O)[O-] | / | 5
Cc1nc2ccccn2c1-c1csc(N)n1 | / | -1
CC(=O)N1CCC(n2c(C)nc(C(=O)Nc3ccc(Oc4ccccc4)cc3)c2C)CC1 | -2 | 52*
COC(=O)[C@H](C(C)C)N(CCc1cn(CC2CCCCC2)nn1)S(=O)(=O)c1ccc(F)cc1Br | -2 | -3
Cc1ccc2c(c1)NC(=O)C(C(=O)Nc1ccc(C#N)cc1)O2 (stereo not given) | 2 | 35
O=C(NCc1ccc2[nH]c3c(c2c1)CCCC3)C12CC3CC(CC(C3)C1)C2 | -6 | 98*
CN(C)c1ccc(-c2nc3n(n2)C(c2ccccc2)C2=C(CCCC2=O)N3)cc1 (stereo not given) | -6 | 5
Cc1ccc(=O)n(Cc2ccc(Cl)c(Cl)c2)n1 | -10 | /
Cc1cc(C)n(S(=O)(=O)c2cc(Br)ccc2C)n1 | -8 | -17
CC1=NOC(=O)/C1=C/c1ccc(OCc2ccccc2F)c(Cl)c1 | -9 | 2
CC(C)NC(=O)ON=C(N)COc1ccc(C2SCCS2)cc1 | -16 | /
O=C1C(=Cc2ccc3ccccc3n2)Oc2cc(O)ccc21 | 1 | 2
COc1ccc(Br)cc1C=C1Oc2c(ccc(O)c2CN2CCN(C)CC2)C1=O | -2 | -1
Oc1c(C=NCc2ccc(F)cc2)[nH]c2ccc(Br)c(Cl)c12 | 5 | 55*
CCCCC(=O)Nc1ccc(NC(=O)c2ccc(OC)cc2)cc1OC | 4 | -3
COc1ccc(C(=O)N2CCN(c3cccc(Cl)c3)CC2)cc1 | -1 | 6
Cc1ccc(Cl)cc1N1CCN(CC(O)COc2ccccc2[N+](=O)[O-])CC1 (stereo not given) | 6 | 91*
COc1ccc(-c2ccc(N3C(c4ccsc4)=Cc4ccc(F)cc4C3c3c[nH]c4ccccc34)cc2)cc1 (stereo not given) | -4 | 82*
COc1cc(/C=c2\sc3nc(-c4cccs4)nn3c2=O)cc(OC)c1OC | 2 | -2
O=C(Nc1ccc2c(c1)OCO2)c1oc(=O)c2ccccc2c1-c1ccccc1 | -7 | 13
O=C1C2CC(Br)C(Br)CC2C(=O)N1c1ccc(O)cc1 (stereo not given) | 3 | -1
O=C(Nc1ccccc1Cl)NC12CC3CC(CC(C3)C1)C2 | -3 | -14
O=C(O)c1cccc2c1NC(c1ccc([N+](=O)[O-])cc1)C1CC=CC21 (stereo not given) | -5 | 66*
CCn1c(SC)nnc1-c1nn(C)c2c1CN(C(=O)Cc1ccccc1Cl)CC2 | -7 | 5
SMILES | Pf apPOL block | mHTT CaM bind
COc1ccc(C=CC(=O)c2cc(F)ccc2O)c(OC)c1 | 1 | 24
COc1ccc(CCNc2oc(COc3ccc(OC)cc3)nc2C#N)cc1 | 4 | -5
O=C(C=Cc1ccco1)c1ccc(O)cc1 | 2 | 6
O=c1c(NCCN2CCCC2)nc2ccncc2n1Cc1ccccc1 | 2 | 3
CCCC12CN3CC(C)(CN(C1)C3c1ccc(OC)c(OC)c1)C2=O (stereo not given) | 0 | 2
CCC(=O)N1CCc2cc(OC)c(OC)cc2C1COc1ccc(OC)cc1 (stereo not given) | 2 | 2
CC(C)c1ccc(NC(=O)Nc2csc(-c3cccs3)n2)cc1 | 2 | /
COc1cccc(-c2nn(CC(=O)N3CCc4ccccc43)c(=O)c3nc(C)sc23)c1 | -5 | -2
Cc1ccc2[nH]cc(CCN3CC(C(=O)Nc4nc5c(C)cccc5s4)CC3=O)c2c1 (stereo not given) | -1 | 81*
Cc1cc(C)cc(N=C2NC(=O)/C(=C/c3ccccc3)S2)c1 | 1 | 7
O=C1C2C(c3ccccc3)CC=CC2[C@H](c2ccc(C(F)(F)F)cc2)N1Cc1ccccc1 (stereo not given in full) | -3 | 20
COc1ccc(C2c3c(-c4ccccc4)n[nH]c3C(=O)N2c2ccccc2)cc1 (stereo not given) | 6 | 59*
COc1ccc(-c2[nH]ncc2-c2ccc(Cl)cc2)c(O)c1 | -4 | 69*
CC(C)CNc1cnn(C)c(=O)c1Cl | 0 | -4
Cc1ccc(C(=O)Nc2c3c(nn2-c2cccc(C)c2C)CS(=O)(=O)C3)cc1C | -5 | 15
Cc1ccc(CN2CCC3(CC2)N=C(c2ccccc2)C(=O)N3)cc1 | -7 | 54*
Cc1cc(N2CCN(C)CC2)nc2ccc(NC(=O)c3cc(-c4ccco4)nc4ccccc34)cc12 | 5 | 57*
CCCC(CCC)C(=O)Oc1cc(C)[nH]c(=O)c1[N+](=O)[O-] | -10 | 87*
